Experimental data as given in the supplement of paper PMC6411743.
± gives the standard deviation of the averaged measurements. Of roughly 5,400 targets only a part is listed; those with the largest changes were picked by preference.

Compound: Nc1nc2c(ncn2[C@@H]2O[C@H](COP(=O)(O)OP(=O)(O)OP(=O)(O)O)[C@@H](O)[C@H]2O)c(=O)[nH]1 [guanosine triphosphate]
Assay: NP40-soluble protein abundance relative to vehicle (solubility fold change) (ratio); higher = more soluble protein in presence of GTP
Protocol: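 Solubility proteome profiling in Jurkat crude lysate. Lysate was treated with Mg-GTP (0.1-10 mM) for 10 min at room temperature and 3 min at 37 °C, then solubilised with 0.8% NP40 and benzonase, followed by ultracentrifugation. Proteins were quantified by TMT10 LC-MS/MS; the value is the NP40-soluble abundance relative to the NP40-processed vehicle, from 3 independent experiments.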

Chain of UniProt O00418 (O00418 whole entry): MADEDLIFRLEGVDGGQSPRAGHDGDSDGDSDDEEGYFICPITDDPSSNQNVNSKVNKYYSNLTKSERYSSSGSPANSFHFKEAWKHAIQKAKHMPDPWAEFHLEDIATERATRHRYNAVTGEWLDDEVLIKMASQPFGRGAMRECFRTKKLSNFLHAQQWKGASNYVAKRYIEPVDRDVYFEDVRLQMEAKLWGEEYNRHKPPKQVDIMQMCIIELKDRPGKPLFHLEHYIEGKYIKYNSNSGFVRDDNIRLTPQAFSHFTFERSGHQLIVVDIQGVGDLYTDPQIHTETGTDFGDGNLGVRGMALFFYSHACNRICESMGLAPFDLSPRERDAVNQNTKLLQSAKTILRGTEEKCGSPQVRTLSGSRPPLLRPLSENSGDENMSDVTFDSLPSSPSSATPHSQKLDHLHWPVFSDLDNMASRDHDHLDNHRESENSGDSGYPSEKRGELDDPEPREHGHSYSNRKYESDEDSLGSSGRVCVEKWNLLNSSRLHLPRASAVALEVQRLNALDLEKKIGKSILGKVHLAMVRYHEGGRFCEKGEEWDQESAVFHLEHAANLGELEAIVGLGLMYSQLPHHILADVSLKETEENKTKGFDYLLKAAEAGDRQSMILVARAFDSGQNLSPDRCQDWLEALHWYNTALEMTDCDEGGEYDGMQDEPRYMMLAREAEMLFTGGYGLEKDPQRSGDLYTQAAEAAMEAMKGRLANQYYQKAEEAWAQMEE
Chain of UniProt O43665 (O43665 whole entry): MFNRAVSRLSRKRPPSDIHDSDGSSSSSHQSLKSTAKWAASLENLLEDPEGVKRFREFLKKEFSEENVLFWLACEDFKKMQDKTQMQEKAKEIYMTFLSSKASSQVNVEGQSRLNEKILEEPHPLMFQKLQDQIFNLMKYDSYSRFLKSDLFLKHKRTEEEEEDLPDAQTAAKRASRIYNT
Chain of UniProt P36915 (P36915 whole entry): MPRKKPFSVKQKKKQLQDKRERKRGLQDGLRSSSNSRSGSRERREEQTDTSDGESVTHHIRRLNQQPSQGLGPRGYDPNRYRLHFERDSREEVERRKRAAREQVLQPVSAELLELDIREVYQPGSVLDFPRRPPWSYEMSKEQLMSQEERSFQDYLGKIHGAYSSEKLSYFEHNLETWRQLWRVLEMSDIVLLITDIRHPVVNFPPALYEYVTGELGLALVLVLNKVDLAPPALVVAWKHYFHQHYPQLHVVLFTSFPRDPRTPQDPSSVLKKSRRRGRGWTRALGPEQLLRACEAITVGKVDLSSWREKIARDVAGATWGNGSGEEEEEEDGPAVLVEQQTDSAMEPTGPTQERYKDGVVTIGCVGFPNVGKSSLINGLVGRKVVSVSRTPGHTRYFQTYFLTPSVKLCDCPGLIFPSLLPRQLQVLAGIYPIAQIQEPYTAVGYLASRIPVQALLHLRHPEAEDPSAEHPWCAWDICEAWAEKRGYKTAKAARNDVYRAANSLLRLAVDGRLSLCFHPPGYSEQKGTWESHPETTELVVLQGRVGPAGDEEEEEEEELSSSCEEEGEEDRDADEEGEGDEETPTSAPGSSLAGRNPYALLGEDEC
Chain of UniProt O60287 (O60287 whole entry): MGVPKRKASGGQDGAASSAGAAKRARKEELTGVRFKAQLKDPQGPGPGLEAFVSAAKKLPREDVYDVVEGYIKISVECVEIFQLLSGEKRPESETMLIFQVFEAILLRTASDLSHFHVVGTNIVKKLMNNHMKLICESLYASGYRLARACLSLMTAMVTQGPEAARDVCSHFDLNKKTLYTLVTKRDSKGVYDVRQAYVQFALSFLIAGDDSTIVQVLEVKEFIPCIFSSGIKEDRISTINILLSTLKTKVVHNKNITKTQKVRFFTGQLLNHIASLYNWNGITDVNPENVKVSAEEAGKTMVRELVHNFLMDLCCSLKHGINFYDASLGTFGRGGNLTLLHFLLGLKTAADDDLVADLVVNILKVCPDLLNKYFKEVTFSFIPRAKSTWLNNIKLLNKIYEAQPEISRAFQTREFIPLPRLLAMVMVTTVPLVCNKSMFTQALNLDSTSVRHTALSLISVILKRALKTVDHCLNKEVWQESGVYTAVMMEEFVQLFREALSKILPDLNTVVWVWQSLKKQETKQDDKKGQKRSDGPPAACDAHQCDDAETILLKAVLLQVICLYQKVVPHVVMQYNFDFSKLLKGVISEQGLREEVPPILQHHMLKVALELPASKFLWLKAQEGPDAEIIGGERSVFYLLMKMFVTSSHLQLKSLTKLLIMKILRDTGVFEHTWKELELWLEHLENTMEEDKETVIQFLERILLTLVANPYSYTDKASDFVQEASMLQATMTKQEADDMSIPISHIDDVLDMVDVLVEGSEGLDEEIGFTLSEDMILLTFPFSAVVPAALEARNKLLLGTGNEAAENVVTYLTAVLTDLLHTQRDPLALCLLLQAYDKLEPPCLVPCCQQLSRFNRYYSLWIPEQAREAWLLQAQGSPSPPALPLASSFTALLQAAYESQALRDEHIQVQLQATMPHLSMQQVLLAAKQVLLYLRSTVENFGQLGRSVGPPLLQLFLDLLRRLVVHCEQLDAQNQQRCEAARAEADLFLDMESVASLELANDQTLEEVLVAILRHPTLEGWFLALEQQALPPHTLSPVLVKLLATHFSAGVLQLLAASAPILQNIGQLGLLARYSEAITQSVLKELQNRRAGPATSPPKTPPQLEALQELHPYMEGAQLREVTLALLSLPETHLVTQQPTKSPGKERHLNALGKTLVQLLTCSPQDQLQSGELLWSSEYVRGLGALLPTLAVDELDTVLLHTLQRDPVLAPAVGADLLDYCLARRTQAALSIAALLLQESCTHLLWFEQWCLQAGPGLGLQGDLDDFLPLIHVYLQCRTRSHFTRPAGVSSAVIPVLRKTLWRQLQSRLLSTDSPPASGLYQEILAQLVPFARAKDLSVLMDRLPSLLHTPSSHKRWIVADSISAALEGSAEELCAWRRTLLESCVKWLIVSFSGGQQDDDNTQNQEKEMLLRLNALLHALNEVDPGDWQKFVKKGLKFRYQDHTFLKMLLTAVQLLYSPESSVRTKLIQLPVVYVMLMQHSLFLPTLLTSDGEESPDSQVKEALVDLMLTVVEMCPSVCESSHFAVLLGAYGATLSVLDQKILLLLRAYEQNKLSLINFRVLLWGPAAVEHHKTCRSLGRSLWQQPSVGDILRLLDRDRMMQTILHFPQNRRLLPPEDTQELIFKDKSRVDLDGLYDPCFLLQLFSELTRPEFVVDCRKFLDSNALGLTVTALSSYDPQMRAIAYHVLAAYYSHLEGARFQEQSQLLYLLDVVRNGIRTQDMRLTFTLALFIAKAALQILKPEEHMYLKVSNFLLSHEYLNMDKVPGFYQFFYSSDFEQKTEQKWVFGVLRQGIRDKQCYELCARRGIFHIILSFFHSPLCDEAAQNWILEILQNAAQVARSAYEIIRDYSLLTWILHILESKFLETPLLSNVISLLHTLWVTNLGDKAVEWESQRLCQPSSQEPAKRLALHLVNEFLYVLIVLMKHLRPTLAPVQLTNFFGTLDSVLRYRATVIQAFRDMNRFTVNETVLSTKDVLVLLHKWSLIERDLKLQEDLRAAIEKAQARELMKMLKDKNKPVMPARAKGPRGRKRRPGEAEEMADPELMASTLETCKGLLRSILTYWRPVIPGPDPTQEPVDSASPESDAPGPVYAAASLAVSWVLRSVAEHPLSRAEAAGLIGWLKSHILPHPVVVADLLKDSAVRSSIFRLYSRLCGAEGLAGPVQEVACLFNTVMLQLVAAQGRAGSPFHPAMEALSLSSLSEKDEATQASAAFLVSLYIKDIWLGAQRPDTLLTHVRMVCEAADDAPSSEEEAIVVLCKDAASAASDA

Target	NP40-soluble protein abundance (concentration: 0.1mM)	NP40-soluble protein abundance (concentration: 0.5mM)	NP40-soluble protein abundance (concentration: 1mM)	NP40-soluble protein abundance (concentration: 2mM)	NP40-soluble protein abundance (concentration: 4mM)	NP40-soluble protein abundance (concentration: 6mM)	NP40-soluble protein abundance (concentration: 8mM)	NP40-soluble protein abundance (concentration: 10mM)
URB1 (UniProt O60287)	1.07 ± 0.019	1.16 ± 0.061	1.21 ± 0.076	1.41 ± 0.097	1.79 ± 0.072	1.95 ± 0.13	2.18 ± 0.082	2.34 ± 0.033
EEF2K (UniProt O00418)	0.988 ± 0.074	1.01 ± 0.058	0.944 ± 0.02	0.954 ± 0.044	0.913 ± 0.028	0.951 ± 0.052	0.949 ± 0.068	0.941 ± 0.039
M0R2S1|P62987 (UniProt P62987)	0.88 ± 0.084	0.895 ± 0.11	1.01 ± 0.17	0.915 ± 0.11	0.89 ± 0.089	0.886 ± 0.068	0.867 ± 0.12	0.941 ± 0.11
UniProt O43665|O43665-2|O43665-3	0.802 ± 0.079	0.748 ± 0.035	0.872 ± 0.14	0.865 ± 0.068	0.791 ± 0.038	0.837 ± 0.034	0.79 ± 0.089	0.909 ± 0.14
GNL1 (UniProt P36915)	1.05 ± 0.023	1.03 ± 0.019	0.972 ± 0.033	0.95 ± 0.015	0.9647 ± 0.0095	0.944 ± 0.02	0.959 ± 0.045	0.906 ± 0.061
